Screening results (PubChem)
NLRP3 yeast inh = NALP3 inflammasome inhibitors in reconstituted yeast, primary screen, luminescence, uHTS; 0.39% of 330,000 active; Yeast reconstituted NLRP3/ASC/caspase-1, beta-gal luminescence, 24 h; inhibition, % at 10 µM;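 active = inhibition of 50% or more; inactive = inhibition below 50%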
A1 inh = caspase 3/7 activation in MEF A1-2A-BIM cells, primary screen, A1 inhibitor project, cell-based, luminescence, HTS; AID 2462, 2010; 0.066% of 330,000 active; caspase activation, % (test concentration not listed); Caspase-Glo 3/7 luminescence, 3 h; percent of clofoctol response, vehicle zero;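 active = over half of replicate activation scores above 10%, or exactly half above 10 with the replicate mean above 10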
CHT allo act = CHT positive allosteric modulators, primary screen, cell-based, membrane potential dye, choline EC20; High affinity choline transporter 1 (Homo sapiens), Q9GZV3; CHT-expressing cells; hits give high values; LV-AA mutant CHT in HEK293 cells; B-score at 10 µM; 0.49% of 310,000 active; AID 488977, 2010;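 active = initial fluorescence not abnormally high and integrated response B-score, plate-corrected, over 3 SD above library mean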
Target sequence (Q9GZV3 whole entry, looked up): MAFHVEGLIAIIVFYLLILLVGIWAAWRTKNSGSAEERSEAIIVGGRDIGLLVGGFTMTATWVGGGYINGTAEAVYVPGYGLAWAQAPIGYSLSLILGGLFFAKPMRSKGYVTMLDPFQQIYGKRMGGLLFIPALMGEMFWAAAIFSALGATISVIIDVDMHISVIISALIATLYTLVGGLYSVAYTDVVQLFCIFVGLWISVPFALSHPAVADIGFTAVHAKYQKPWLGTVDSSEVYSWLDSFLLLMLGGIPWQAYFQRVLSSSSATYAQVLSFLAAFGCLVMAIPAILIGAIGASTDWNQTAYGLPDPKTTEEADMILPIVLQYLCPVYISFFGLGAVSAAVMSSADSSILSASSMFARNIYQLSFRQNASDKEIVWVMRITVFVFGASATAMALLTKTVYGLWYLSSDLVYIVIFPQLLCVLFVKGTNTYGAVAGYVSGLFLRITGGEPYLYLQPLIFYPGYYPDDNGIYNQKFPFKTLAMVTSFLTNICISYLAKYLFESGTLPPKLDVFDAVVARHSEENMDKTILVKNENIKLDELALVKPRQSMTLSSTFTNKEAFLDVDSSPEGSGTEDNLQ
NALP1 yeast inh = NALP1 inflammasome inhibitors in reconstituted yeast, colorimetric, S. cerevisiae, triplicate retest; S. cerevisiae NALP1/ASC/caspase-1 growth, X-gal OD620, 72 h; AID 2071, 2009; 0.61% of 280,000 active; inhibition, % at 10 µM; in the data active = inhibition mostly above about 24%, no sharp cut-off; inactive = mostly below about 32%
Mot1-301 SUMO = yeast Mot1-301 growth rescue at high temperature, primary screen, SUMOylation pathway inhibitor project, S. cerevisiae, ATP luminescence, 38.5C; S. cerevisiae Mot1-301 growth rescue; percent above DMSO median, 100 means doubled; growth rescue, % at 18.8 µM; 1% of 320,000 active; AID 2716, 2010;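 active = every valid replicate shows activation above 250% relative to neutral control wells; inactive = the rest, any valid replicate at or below 250%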
CHT inh = inhibitors of human choline transporter CHT | 0.86% of 310,000 active | AID 488975, 2010 | B-score at 10 µM | High affinity choline transporter 1 (Homo sapiens), Q9GZV3 | CHT-expressing cells, membrane potential dye, choline response; hits give low values;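 active = B-score over 3 SD under the library average, and starting fluorescence ratio not unusually high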;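 note: choline stimulus applied at its EC90 after an EC20 pre-addition; B-score computed on integrated fluorescence ratio after choline addition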
CHT act confirm = CHT activators, confirmation, cell-based, membrane potential dye, duplicate; shares compounds with CHT allo act; CHT-expressing cells, membrane potential dye fluorescence (FDSS); % of choline EC20–EC90 response window; HEK293 expressing CHT LV-AA mutant; choline added at its EC20; activation, % at 10 µM; 91% of 2,500 active;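 active = primary screen active, with duplicate mean activation above negative control mean plus 3 SD, cut at about 11% in these data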
HEK293 MP dye = membrane potential response in parental HEK293 cells, counter-screen for CHT activator project, cell-based, membrane potential dye | shares compounds with CHT allo act | membrane potential dye fluorescence (FDSS); measured after EC20 choline addition | ratio readout change at 10 µM, hits read low | 62% of 2,500 active;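 active = duplicate-averaged ratio beyond 3 SD from buffer wells, up or down, though filed actives are nearly all decreases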
Of the large screens only hits and unclear results are named; the others gave an inactive call (follow-up assays come after a bar, where shown). Most compounds without a hit are left out; they make up all but 3% or so of the library.

CN1CCN(C(=O)c2cc(=O)c3cc(Cl)cc(Cl)c3o2)CC1	none | CHT act confirm 43 | HEK293 MP dye -42
CCCN(CCC)Cc1cc2ccccc2c2c1COC2	none
NC(=O)C1CCN(Cc2ccc(OCc3ccccc3)cc2)CC1	none
CC1(C)C(=O)Nc2ccccc2N1C(=O)COC(=O)c1ccc(Cl)c(S(=O)(=O)NCc2ccccc2)c1	none | CHT act confirm 12 | HEK293 MP dye inactive
CCn1c2ccccc2c2nn(C)c(=N)nc21	CHT allo act 7.2 | CHT act confirm 65.8 | HEK293 MP dye -70.2
Cc1cc(OCC(=O)OCC(=O)Nc2ccc(Cl)cn2)ccc1Cl	none (no result: CHT allo act, NALP1 yeast inh, CHT inh)
COc1ccc(-c2[nH]ncc2CNCc2cc(C)n(C)n2)c(F)c1	CHT allo act 7.8 | CHT act confirm 45 | HEK293 MP dye -60
N#CCOc1ccccc1/C=N/n1nnnc1N	none
CCOC(=O)c1ccc([N+](=O)[O-])c(CS(=O)(=O)c2ccc(Cl)cc2)c1	none
COc1ccc(C(=O)Nc2ccc(Cl)c(Cl)c2)c(OC)n1	none
Nc1nonc1C(=O)NCCNCc1ccccc1OCc1ccccc1F	CHT allo act 6.3 | CHT act confirm 16 | HEK293 MP dye inactive
O=C(Nc1ccccc1N1CCCC1)c1cc2ccccc2o1	none
CCOC(=O)c1cnc(-c2ccccc2O)nc1Cl	none
COc1ccc2c(c1OC)C(C1c3c(cc4c(c3OC)OCO4)CCN1C)OC2=O (configuration not stated)	none
CCN(CC)CCNC(=O)c1cc(Nc2ccc(OC)c(OC)c2)nc2ccccc12	none
COc1ccccc1NS(=O)(=O)c1cc(N2Cc3ccccc3C2=N)ccc1N1CCOCC1	none | CHT act confirm 37 | HEK293 MP dye -45
CCCSc1nc2cc(OC)c(OC)cc2c(=N)n1CCCN1CCOCC1	CHT allo act 6.5 | CHT act confirm 53 | HEK293 MP dye -40
CC(c1ccccc1)N1CC(C(=O)N2CCCC(C(N)=O)C2)CC1=O (configuration not stated)	none (no result: CHT allo act, NALP1 yeast inh, CHT inh)
CCn1c(SCCN2CCOCC2)nc2c1c(=O)n(C)c(=O)n2C	none | CHT act confirm 49 | HEK293 MP dye -38
Cc1c(CCOC(=O)CC23CC4CC(CC(C4)C2)C3)sc[n+]1CC(=O)c1ccccc1	NALP1 yeast inh 35 | CHT act confirm 45 | HEK293 MP dye inactive
CN(C)c1ccc2c3c(ccc(N(C)C)c13)C(=O)OC2	CHT allo act 7.3 | CHT act confirm 80 | HEK293 MP dye -96
Cc1cccc2nc(-c3cccnc3)c(Nc3ccccc3)n12	CHT allo act 11.6 | CHT act confirm 27.6 | HEK293 MP dye -29
CCCCN(Cc1ccco1)C(=O)C1CCCN(c2ncnc3c2nc2n3CCCCC2)C1 (configuration not stated)	none | CHT act confirm 18 | HEK293 MP dye inactive
CCCCn1c(N)c(N(CCC(C)C)C(=O)C2CCCN(C(=O)c3ccc(Cl)cc3)C2)c(=O)[nH]c1=O (configuration not stated)	CHT allo act 8.84 (no result: NALP1 yeast inh) | CHT act confirm 12.3 | HEK293 MP dye inactive
COc1ccc(C2C3=C(N=C4SCC(=O)N42)c2ccccc2CC3)cc1OC (configuration not stated)	none
Cn1c(=O)c2c(nc(SCCN3CCCCC3)n2Cc2ccccc2)n(C)c1=O	none | CHT act confirm 46 | HEK293 MP dye -59
Cc1sc2ncn(CCn3cnc4sc(C)c(C)c4c3=O)c(=O)c2c1C	none (no result: Mot1-301 SUMO)
C[C@H](CO)N1C[C@H](C)[C@@H](CN(C)C(=O)NC2CCCCC2)Oc2ccc(NC(=O)C3CCCCC3)cc2C1=O	none (no result: CHT allo act, NALP1 yeast inh, CHT inh)
CCOc1cc(C(c2c(O)nc(SC)[nH]c2=O)c2c(O)nc(SC)[nH]c2=O)ccc1O	none (no result: NALP1 yeast inh)
CCN1CCCC(NC(=O)c2cc([N+](=O)[O-])ccc2OC)C1 (configuration not stated)	CHT allo act 7.3 | CHT act confirm 36 | HEK293 MP dye -35
COc1ccc(C(=O)NNC(=O)COC(=O)c2sccc2C)cc1	none (no result: A1 inh, CHT allo act, NALP1 yeast inh, Mot1-301 SUMO, CHT inh)
CN(C)Cc1ccccc1Sc1ccc2c(c1)CCCC2	none (no result: NALP1 yeast inh)
COc1ccc(NC(=O)Nc2ccc3c(c2)OCO3)c(C)c1	none
Cc1ccn2cc(-c3cccc(NS(C)(=O)=O)c3)nc2c1	CHT allo act 6.3 | CHT act confirm 35 | HEK293 MP dye -42
CCCOc1ccc(/C=C2/C(=O)ON=C2C)cc1OCC	none
O=S(=O)(c1cccc(C(F)(F)F)c1)c1ccc(O)cn1	none (no result: NALP1 yeast inh)
NC(N)=NC(=O)c1nc(Cl)c(N)nc1N	CHT allo act 7.2 | CHT act confirm 18 | HEK293 MP dye -41
CN(C)C(/C=C/Nc1ccc(Br)cc1)=C(C#N)C#N	CHT allo act 7.3 | CHT act confirm 20 | HEK293 MP dye -50
Cn1c(=O)c(=O)n(C)c2cc(S(=O)(=O)N3CCC(N4CCCCC4)CC3)ccc21	CHT allo act 10.4 (no result: NALP1 yeast inh) | CHT act confirm 76.7 | HEK293 MP dye -76.6
CCc1nnc(NC(=O)CSc2nnc(-c3ccccc3O)n2CC)s1	none (no result: A1 inh, Mot1-301 SUMO)
COc1ccc(CC2(C)OC(c3ccc(C)c([N+](=O)[O-])c3)=NN2C(C)=O)cc1 (configuration not stated)	none | CHT act confirm 27 | HEK293 MP dye inactive
COc1ccc(C2=NC(C)(C)Cc3cc(OC)c(OC)cc32)cc1	CHT allo act 8.3 | CHT act confirm 67 | HEK293 MP dye -84
Cc1cc(C)n2nc(C(=O)N/N=C/c3cn(C)nc3C)nc2n1	none | CHT act confirm 48 | HEK293 MP dye -30
Cc1ccccc1C1c2[nH]c3ccccc3c2CCN1Cc1cccn1-c1ncccn1 (configuration not stated)	CHT allo act 6.3 | CHT act confirm 27 | HEK293 MP dye inactive
